# Source: PubChem BioAssay (NCI)
# This is part of a sample that, as a whole, favours compounds with a hit. Of some 83,000 tested, about 20% had one in any assay.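 Negative percent growth values reflect cell death: -40 means 40% of the cells present at the start died, and -100 means all died.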 Calls of active or inactive are those of the source. Rule for the calls: active = growth percent below 10; inactive = the rest.
# System: NCI-H522 lung
# Assay: NCI-60 one-dose screen, 48 h (100 = growth as untreated, 0 = no growth, -100 = all killed)
# Settings: 10 µM unless noted
row,Compound,growth
1,CN1C(=O)CCC(N2C(=O)c3cccc(NCCOCCOCCNC(=O)c4cc5c(o4)C(=O)c4ccccc4C5=O)c3C2=O)C1=O (stereo not drawn),-35% (active)
2,CC/C=C/[C@@H]1C=C[C@@H]2CCC[C@H]2[C@@H]1CC[C@H](O)[C@H](C)N,-56.9% (active)
3,Cc1ccc2c(n1)C(=O)C(Oc1ccc(F)cc1)=CC2=O,-43.9% (active)
4,C/C(=N\NC(=O)Cn1c(-c2ccc(S(C)(=O)=O)cc2)nc2cc(Cl)ccc21)c1ccc(Cl)cc1,74.9% (inactive)
5,Nc1ccn(C2OC(F)(CO)C(O)C2F)c(=O)n1 (stereo not drawn),32.8% (inactive)
6,Cc1ccc(Nc2ccc(Nc3ccc(C)cc3S(=O)(=O)O)c3c2C(=O)c2ccccc2C3=O)c(S(=O)(=O)O)c1,93.3% (inactive)
7,Cc1ccc(NSc2ccccc2[N+](=O)[O-])cc1,12.7% (inactive)
8,Cc1cc(Cl)nc(N(CCCNc2ccnc3cc(Cl)ccc23)Cc2ccccn2)n1,40% (inactive)
9,O=C1NN(C(=O)c2ccc(O)cc2)C(c2ccccc2)=N/C1=C\c1cn(-c2ccccc2)nc1-c1ccccc1,85% (inactive)
10,N#Cc1c(NC(=O)c2cccc(C(F)(F)F)c2)sc2c1CCC(=O)C2,-15.2% (active)
11,CCN(CC)N=Nc1nn(C(=O)Nc2ccc(Cc3ccccc3)cc2)c2ccc(Cl)cc12,67.3% (inactive)
12,Cc1ccc(C)c2c1C(=O)OC2=O,80.8% (inactive)
13,C=C(C)[C@@H]1CC[C@]2(CNCCO)CC[C@]3(C)[C@H](CC[C@@H]4[C@@]5(C)CCC(N)[C@@](C)(CO)[C@@H]5CC[C@]43C)[C@@H]12 (stereo partly drawn),-77.2% (active)
14,C=CC(=O)Nc1cccc(C)c1Nc1cc(-c2cccnc2Cc2c(C)c(OC)cc(OC)c2C)ncn1,-17.4% (active)
15,O=C(CC12CC3CC(CC(C3)C1)C2)NCCOCCOCCOCCNC(=O)c1cc2c(o1)C(=O)c1ccccc1C2=O,-45.6% (active)
16,COc1cc(-c2ccc(N=Nc3c(O)c(C(=O)Nc4ccccc4OC)cc4ccccc34)c(OC)c2)ccc1N=Nc1c(O)c(C(=O)Nc2ccccc2OC)cc2ccccc12,90.4% (inactive)
17,C=CCOc1cccc(/C=C2\SC(=Nc3ccc(O)cc3)NC2=O)c1,-10.9% (active)
18,CC(C)CCC[C@@H](C)[C@H]1CCC2C3=CCn4c(=O)ccc(=O)n4C3CC[C@@]21C (stereo partly drawn),-66.1% (active)
19,COc1ccccc1C(=O)NC(=S)Nc1ccc(-c2nc3ccccc3[nH]2)cc1,91.4% (inactive)
20,COC(=O)[C@]12CC[C@@H](C)[C@H](C)[C@@H]1C1=CC[C@@H]3[C@@]4(C)C(C=O)=C[C@@](C)(CO)C4=CC[C@@]3(C)[C@]1(C)CC2,28.1% (inactive)
21,O=C(NCCOCCOCCNc1cccc2c1C(=O)N(C1CCCNC1=O)C2=O)c1cc2c(o1)C(=O)c1ccccc1C2=O (stereo not drawn),-52.7% (active)
22,O=C1NC(=S)S/C1=C\N1N=C(c2ccc(Cl)cc2)CC1c1ccc(F)cc1 (stereo not drawn),76.1% (inactive)
23,Cc1nc2ccc(C(=O)NCc3cc(C(=O)O)c(C)o3)cc2nc1C,92.2% (inactive)
24,N=C(N)c1ccc(-c2ccc(-c3ccc(Cl)cn3)s2)cc1,48.7% (inactive)

# System: A549/ATCC NSCLC
# Assay: as above
# Settings: 10 µM unless noted
row,Compound,growth
1,NC(=S)N/N=C/C(=O)O,92.2% (inactive)
2,CS(=O)(=O)c1ccc(-c2[nH]c3ccc(F)cc3c2/C=N/NC(N)=S)cc1,18.4% (inactive)
3,O=[N+]([O-])c1ccc(-c2cc3c(Nc4ccc(Cl)c(C(F)(F)F)c4)ncnc3s2)cc1,10.1% (inactive)
4,COC(=O)c1ccc(CSc2nnc(-c3ccncc3)o2)cc1,99.9% (inactive)
5,NS(=O)(=O)Oc1ccc(NC(=O)C23CC4CC(CC(C4)C2)C3)cc1Cl,93.7% (inactive)
6,O=C1N(c2ccccc2)C(=S)N[C@]12[C@H](c1ccccc1)C1CCCN1[C@]21C(=O)NC2C=CC(Cl)=C[C@H]21 (stereo partly drawn),75.4% (inactive)
7,COc1ccc(-c2nc3ncccn3c2/C=C/C(=O)c2cc(OC)c(OC)c(OC)c2)cc1,10.2% (inactive)
8,N#C/C(=C\c1ccc(Br)cc1)n1nnc2cc(Cl)c(Cl)cc21,67.4% (inactive)
9,O=S(=O)(Cc1ccccc1)c1nc2ccccc2s1,98.4% (inactive)
10,COc1ccc(-c2nnc(-c3ccc4c(c3)nc(-c3ccccc3)n4C3CCCCC3)o2)cc1,50.3% (inactive)
11,CN1CCC(=C2c3ccccc3C=Cc3ccccc32)CC1,91.1% (inactive)
12,CNC(=O)NCC1OC(n2cnc3c(NC(=O)Nc4ccccc4)ncnc32)C2OC(C)(C)OC12 (stereo not drawn),103% (inactive)
13,COc1ccc(-c2cncnc2N)cc1OC,97.5% (inactive)
14,O=[N+]([O-])c1ccccc1C(O)Cc1ccc2ccccc2n1 (stereo not drawn),97.4% (inactive)
15,CCn1c(Sc2nnc(NC(C)=O)s2)nc2c1c(=O)n(C)c(=O)n2C,98.7% (inactive)
16,CN1C(=O)CCC(N2C(=O)c3cccc(NCCOCCOCCNC(=O)c4cc5c(o4)C(=O)c4ccccc4C5=O)c3C2=O)C1=O (stereo not drawn),-45% (active)
17,CC/C=C/[C@@H]1C=C[C@@H]2CCC[C@H]2[C@@H]1CC[C@H](O)[C@H](C)N,3.8% (active)
18,Cc1ccc2c(n1)C(=O)C(Oc1ccc(F)cc1)=CC2=O,99.4% (inactive)
19,C/C(=N\NC(=O)Cn1c(-c2ccc(S(C)(=O)=O)cc2)nc2cc(Cl)ccc21)c1ccc(Cl)cc1,66.7% (inactive)
20,Nc1ccn(C2OC(F)(CO)C(O)C2F)c(=O)n1 (stereo not drawn),21.8% (inactive)

row,Compound,growth
1,Cc1ccc(Nc2ccc(Nc3ccc(C)cc3S(=O)(=O)O)c3c2C(=O)c2ccccc2C3=O)c(S(=O)(=O)O)c1,112% (inactive)
2,Cc1ccc(NSc2ccccc2[N+](=O)[O-])cc1,20.5% (inactive)
3,Cc1cc(Cl)nc(N(CCCNc2ccnc3cc(Cl)ccc23)Cc2ccccn2)n1,56.1% (inactive)
4,O=C1NN(C(=O)c2ccc(O)cc2)C(c2ccccc2)=N/C1=C\c1cn(-c2ccccc2)nc1-c1ccccc1,99.7% (inactive)
5,N#Cc1c(NC(=O)c2cccc(C(F)(F)F)c2)sc2c1CCC(=O)C2,14.6% (inactive)
6,CCN(CC)N=Nc1nn(C(=O)Nc2ccc(Cc3ccccc3)cc2)c2ccc(Cl)cc12,67.7% (inactive)
7,Cc1ccc(C)c2c1C(=O)OC2=O,99.4% (inactive)
8,C=C(C)[C@@H]1CC[C@]2(CNCCO)CC[C@]3(C)[C@H](CC[C@@H]4[C@@]5(C)CCC(N)[C@@](C)(CO)[C@@H]5CC[C@]43C)[C@@H]12 (stereo partly drawn),-33.5% (active)
9,C=CC(=O)Nc1cccc(C)c1Nc1cc(-c2cccnc2Cc2c(C)c(OC)cc(OC)c2C)ncn1,8.38% (active)
10,O=C(CC12CC3CC(CC(C3)C1)C2)NCCOCCOCCOCCNC(=O)c1cc2c(o1)C(=O)c1ccccc1C2=O,-41.2% (active)
11,COc1cc(-c2ccc(N=Nc3c(O)c(C(=O)Nc4ccccc4OC)cc4ccccc34)c(OC)c2)ccc1N=Nc1c(O)c(C(=O)Nc2ccccc2OC)cc2ccccc12,95.6% (inactive)
12,C=CCOc1cccc(/C=C2\SC(=Nc3ccc(O)cc3)NC2=O)c1,18.6% (inactive)
13,CC(C)CCC[C@@H](C)[C@H]1CCC2C3=CCn4c(=O)ccc(=O)n4C3CC[C@@]21C (stereo partly drawn),-79.3% (active)
14,COc1ccccc1C(=O)NC(=S)Nc1ccc(-c2nc3ccccc3[nH]2)cc1,58.7% (inactive)
15,COC(=O)[C@]12CC[C@@H](C)[C@H](C)[C@@H]1C1=CC[C@@H]3[C@@]4(C)C(C=O)=C[C@@](C)(CO)C4=CC[C@@]3(C)[C@]1(C)CC2,29.1% (inactive)
16,O=C(NCCOCCOCCNc1cccc2c1C(=O)N(C1CCCNC1=O)C2=O)c1cc2c(o1)C(=O)c1ccccc1C2=O (stereo not drawn),-45.5% (active)
17,O=C1NC(=S)S/C1=C\N1N=C(c2ccc(Cl)cc2)CC1c1ccc(F)cc1 (stereo not drawn),84.1% (inactive)
18,Cc1nc2ccc(C(=O)NCc3cc(C(=O)O)c(C)o3)cc2nc1C,91.4% (inactive)
19,N=C(N)c1ccc(-c2ccc(-c3ccc(Cl)cn3)s2)cc1,27.6% (inactive)
